Test results as given in ChEMBL document CHEMBL3988442, “University of Dundee, Small-Polar-MMV Screening Library” (2021).
For part of these data: Potency and affinity values are given separately.

How the values were obtained:
Design in all cases: scale not given: direction of the effect not stated beside the values
[1] = target: Protein translocase subunit SecA (Escherichia coli (strain K12)) (UniProt P10408); assay: Assay to Identify E. coli SecA ATPase Inhibitors; type: functional; conditions: 30 µM
Chain of Protein translocase subunit SecA (Escherichia coli (strain K12)) (P10408 whole entry): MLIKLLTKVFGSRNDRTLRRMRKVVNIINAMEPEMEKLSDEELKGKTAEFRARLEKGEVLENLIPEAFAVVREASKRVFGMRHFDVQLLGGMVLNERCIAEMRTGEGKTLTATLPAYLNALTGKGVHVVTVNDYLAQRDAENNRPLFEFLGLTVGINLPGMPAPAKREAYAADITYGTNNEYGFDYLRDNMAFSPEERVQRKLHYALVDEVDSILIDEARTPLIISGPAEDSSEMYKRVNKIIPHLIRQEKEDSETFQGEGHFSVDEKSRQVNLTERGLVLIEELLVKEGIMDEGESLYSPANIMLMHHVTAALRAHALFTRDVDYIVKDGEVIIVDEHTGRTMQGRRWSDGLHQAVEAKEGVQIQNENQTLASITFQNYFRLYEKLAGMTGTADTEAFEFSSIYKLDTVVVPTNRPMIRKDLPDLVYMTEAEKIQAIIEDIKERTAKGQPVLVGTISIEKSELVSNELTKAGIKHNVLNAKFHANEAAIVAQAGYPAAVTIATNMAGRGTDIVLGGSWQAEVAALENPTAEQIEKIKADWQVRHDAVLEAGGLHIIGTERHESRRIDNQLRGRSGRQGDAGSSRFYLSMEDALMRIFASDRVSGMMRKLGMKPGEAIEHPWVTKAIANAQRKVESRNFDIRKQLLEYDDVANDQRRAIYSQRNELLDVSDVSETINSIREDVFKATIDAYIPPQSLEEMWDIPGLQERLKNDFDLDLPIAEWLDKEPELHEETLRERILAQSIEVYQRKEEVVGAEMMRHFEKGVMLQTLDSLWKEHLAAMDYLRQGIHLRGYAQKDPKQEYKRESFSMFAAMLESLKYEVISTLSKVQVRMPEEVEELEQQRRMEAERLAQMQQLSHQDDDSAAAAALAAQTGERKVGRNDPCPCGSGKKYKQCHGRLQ

[2] = target: T1, Ubiquitin-activating enzyme e1, putative (Leishmania donovani (strain BPK282A1)) (UniProt E9BSI1); assay: Leishmania donovani Ubiquitin Activating Enzyme (LdE1); type: functional; conditions: 30 µM
T1 sequence (whole entry): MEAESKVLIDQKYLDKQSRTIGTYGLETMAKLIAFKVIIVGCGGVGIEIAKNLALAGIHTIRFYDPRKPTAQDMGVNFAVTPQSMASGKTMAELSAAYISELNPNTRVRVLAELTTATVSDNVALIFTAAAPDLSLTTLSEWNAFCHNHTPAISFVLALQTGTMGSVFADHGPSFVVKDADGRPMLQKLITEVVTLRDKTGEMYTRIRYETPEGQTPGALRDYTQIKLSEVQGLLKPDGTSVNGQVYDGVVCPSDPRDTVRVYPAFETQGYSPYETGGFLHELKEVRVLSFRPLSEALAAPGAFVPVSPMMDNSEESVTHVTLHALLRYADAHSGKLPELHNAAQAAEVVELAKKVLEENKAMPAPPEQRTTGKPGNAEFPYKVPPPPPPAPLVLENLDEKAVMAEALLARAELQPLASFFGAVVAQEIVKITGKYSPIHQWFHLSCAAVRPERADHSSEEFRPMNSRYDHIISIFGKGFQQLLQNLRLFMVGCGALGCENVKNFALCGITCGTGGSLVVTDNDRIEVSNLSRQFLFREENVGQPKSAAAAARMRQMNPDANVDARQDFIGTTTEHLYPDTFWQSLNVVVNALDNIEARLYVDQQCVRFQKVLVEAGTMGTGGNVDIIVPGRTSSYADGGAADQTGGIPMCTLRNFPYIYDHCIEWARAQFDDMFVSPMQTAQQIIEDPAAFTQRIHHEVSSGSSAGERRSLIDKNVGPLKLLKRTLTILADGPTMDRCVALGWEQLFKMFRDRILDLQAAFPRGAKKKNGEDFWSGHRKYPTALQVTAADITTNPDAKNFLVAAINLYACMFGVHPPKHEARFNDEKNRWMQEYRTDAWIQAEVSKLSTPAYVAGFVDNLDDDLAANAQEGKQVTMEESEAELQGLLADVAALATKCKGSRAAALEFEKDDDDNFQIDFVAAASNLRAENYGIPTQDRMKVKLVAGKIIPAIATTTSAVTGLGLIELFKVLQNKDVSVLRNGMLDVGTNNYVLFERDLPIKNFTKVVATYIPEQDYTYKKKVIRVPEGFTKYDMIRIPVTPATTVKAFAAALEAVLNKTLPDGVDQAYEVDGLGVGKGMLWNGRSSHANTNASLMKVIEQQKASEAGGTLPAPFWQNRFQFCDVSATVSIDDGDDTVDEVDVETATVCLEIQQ

[3] = target: AMP-activated protein kinase, AMPK (Homo sapiens) (UniProt P54646+O43741+P54619+Q9UGJ0+Q9Y478+Q13131+Q9UGI9); assay: AMP-dependent Kinase enzyme assay. An in vitro enzyme assay that detects ADP turnover that is directly proportional to AMPK activity. This uses naive AMPK that is activated during the assay with MK-8722; type: functional; conditions: 30 µM
[4] = target: Sialic acid-binding Ig-like lectin 9 (Homo sapiens) (UniProt Q9Y336); assay: Hs-Siglec9 ALPHAscreen SOP 20170721; conditions: 10 µM
Chain of Sialic acid-binding Ig-like lectin 9 (Homo sapiens) (Q9Y336 whole entry): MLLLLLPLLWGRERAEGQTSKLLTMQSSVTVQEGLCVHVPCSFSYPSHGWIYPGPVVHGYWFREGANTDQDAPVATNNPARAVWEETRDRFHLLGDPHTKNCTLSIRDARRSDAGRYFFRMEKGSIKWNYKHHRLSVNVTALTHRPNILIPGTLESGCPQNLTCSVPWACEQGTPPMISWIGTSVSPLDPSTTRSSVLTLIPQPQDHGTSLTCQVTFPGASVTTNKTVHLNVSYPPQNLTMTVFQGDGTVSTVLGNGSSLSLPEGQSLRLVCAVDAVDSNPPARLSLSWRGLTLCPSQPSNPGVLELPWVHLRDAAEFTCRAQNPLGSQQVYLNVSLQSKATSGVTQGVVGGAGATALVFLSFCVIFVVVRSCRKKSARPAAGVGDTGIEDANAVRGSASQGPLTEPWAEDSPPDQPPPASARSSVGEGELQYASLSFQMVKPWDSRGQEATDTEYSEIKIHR

Trypanosoma cruzi = assay: Trypanosoma cruzi phosphomannomutase and mannose-1-phosphate guanylyltransferase assay; type: functional; conditions: 10 µM
[5] = target: T2, Arginase-2, mitochondrial (Homo sapiens) (UniProt P78540); assay: in vitro enzyme assay to detect the production of urea directly proportional to the activity of Arginase II; type: functional; conditions: 33.3 µM; note: in the data most compounds retested in dose-response had high values
T2 sequence (whole entry): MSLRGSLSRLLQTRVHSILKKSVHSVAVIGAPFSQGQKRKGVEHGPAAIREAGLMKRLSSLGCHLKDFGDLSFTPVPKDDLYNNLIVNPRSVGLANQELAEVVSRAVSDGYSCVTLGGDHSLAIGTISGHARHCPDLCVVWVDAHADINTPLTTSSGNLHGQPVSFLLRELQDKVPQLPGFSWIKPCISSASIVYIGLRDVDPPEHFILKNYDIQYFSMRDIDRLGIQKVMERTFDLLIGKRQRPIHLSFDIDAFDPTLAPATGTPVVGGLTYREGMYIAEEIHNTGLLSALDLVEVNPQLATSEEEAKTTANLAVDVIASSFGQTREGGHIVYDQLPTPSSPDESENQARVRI

[6] = target: T3, Proteasome subunit beta (Trypanosoma cruzi) (UniProt O96673); assay: Trypanosoma cruzi proteasome chymotrypsin-like activity (TcProtChymo) assay.; note: in the data most compounds retested in dose-response had high values; type: functional; conditions: 9.37 µM
T3 sequence (whole entry): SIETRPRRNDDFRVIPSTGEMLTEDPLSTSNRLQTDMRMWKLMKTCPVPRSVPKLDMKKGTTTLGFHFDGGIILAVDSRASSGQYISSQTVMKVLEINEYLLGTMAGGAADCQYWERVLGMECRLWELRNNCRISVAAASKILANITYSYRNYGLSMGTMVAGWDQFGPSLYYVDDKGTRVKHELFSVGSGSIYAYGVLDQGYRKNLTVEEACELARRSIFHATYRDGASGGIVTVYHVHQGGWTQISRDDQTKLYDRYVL

Homo sapiens = species: Homo sapiens; assay: To identify inhibition of the IFN signalling (Jak-Stat) pathway via expression of an eGFP reporter gene under the control of an IFN-stimulated response element (ISRE) containing MxA promoter.; type: functional; conditions: 30 µM
[7] = target: T4, Tyrosyl-tRNA synthetase, putative (Trypanosoma cruzi (strain CL Brener)) (UniProt Q4DSP6); assay: Trypanosoma cruzi tyrosyl tRNA synthetase (TcYRS) _High Tyrosine SOP; type: functional; conditions: 30 µM; note: in the data most compounds retested in dose-response had high values
T4 sequence (whole entry): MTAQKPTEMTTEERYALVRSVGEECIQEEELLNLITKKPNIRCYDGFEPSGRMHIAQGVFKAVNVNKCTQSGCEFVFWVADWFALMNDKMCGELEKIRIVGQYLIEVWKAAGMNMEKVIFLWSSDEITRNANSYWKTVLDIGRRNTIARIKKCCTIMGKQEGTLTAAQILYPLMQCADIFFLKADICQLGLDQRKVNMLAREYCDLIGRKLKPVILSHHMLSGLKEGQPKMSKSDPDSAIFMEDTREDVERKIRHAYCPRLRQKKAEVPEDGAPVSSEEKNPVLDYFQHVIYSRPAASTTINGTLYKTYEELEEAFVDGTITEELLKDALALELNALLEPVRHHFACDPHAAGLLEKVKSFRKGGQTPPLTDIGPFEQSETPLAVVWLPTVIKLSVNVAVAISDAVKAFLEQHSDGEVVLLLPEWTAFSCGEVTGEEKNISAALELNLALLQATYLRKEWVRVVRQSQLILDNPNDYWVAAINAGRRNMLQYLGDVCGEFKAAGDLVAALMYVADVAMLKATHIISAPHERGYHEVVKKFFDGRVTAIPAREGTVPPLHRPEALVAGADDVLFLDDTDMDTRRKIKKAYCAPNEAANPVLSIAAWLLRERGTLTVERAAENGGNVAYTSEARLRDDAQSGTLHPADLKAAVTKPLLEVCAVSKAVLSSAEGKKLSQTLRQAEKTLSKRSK

[8] = target: T4, Tyrosyl-tRNA synthetase, putative (Trypanosoma cruzi (strain CL Brener)); assay: Trypanosoma cruzi tyrosyl tRNA synthetase (TcYRS) SOP; type: functional; conditions: 30 µM
[9] = target: Chromo domain-containing protein 1 (Saccharomyces cerevisiae (strain ATCC 204508 / S288c) (Baker's yeast)) (UniProt P32657); assay: ScCHD-1 Enzyme Inhibition Assay; type: functional; conditions: 30 µM; note: in the data most compounds retested in dose-response had high values
Chain of Chromo domain-containing protein 1 (Saccharomyces cerevisiae (strain ATCC 204508 / S288c) (Baker's yeast)) (P32657 whole entry, the tested form may be a part): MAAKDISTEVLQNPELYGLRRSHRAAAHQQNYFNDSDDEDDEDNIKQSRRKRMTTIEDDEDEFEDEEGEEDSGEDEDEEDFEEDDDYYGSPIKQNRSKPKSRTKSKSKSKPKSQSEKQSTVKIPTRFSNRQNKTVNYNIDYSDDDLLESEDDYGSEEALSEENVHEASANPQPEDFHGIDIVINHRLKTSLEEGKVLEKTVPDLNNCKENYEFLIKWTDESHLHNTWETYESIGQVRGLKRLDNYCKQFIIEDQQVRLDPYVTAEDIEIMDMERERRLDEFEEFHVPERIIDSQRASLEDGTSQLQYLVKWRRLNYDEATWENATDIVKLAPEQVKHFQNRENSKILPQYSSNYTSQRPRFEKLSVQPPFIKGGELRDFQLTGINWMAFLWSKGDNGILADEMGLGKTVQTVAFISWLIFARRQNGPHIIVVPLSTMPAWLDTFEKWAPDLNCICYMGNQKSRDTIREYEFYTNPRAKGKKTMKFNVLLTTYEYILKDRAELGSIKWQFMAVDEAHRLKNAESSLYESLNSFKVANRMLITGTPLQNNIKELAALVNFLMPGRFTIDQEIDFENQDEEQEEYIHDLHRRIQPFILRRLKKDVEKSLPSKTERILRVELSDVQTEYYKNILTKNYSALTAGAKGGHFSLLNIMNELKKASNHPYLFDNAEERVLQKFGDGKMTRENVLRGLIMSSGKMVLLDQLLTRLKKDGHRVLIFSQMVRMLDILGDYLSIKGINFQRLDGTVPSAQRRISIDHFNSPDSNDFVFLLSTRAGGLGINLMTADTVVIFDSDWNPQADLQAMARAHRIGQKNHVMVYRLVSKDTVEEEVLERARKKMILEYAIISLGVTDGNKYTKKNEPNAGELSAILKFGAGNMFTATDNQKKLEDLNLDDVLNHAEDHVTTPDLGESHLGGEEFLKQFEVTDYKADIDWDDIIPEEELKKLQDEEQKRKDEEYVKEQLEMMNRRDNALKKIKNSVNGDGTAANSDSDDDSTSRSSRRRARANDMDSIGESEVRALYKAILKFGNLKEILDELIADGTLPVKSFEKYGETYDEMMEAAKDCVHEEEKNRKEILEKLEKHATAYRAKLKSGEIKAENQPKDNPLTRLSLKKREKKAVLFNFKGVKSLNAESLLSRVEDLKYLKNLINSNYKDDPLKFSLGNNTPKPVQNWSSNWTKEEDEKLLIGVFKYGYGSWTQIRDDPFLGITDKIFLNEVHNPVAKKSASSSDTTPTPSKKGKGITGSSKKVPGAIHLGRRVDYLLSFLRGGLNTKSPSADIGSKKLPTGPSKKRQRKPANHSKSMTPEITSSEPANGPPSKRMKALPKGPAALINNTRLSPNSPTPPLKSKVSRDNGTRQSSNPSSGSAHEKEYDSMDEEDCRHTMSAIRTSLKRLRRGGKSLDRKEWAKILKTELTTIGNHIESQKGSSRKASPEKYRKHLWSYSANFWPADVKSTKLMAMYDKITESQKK

| SMILES | Percent Effect [1] | Percent Effect [2] | Percent Effect [3] | Percent Effect [4] | Percent Effect (Trypanosoma cruzi) | Percent Effect [5] | Percent Effect [6] | Percent Effect (Homo sapiens) | Percent Effect [7] | Percent Effect [8] | Percent Effect [9] |
| --- | --- | --- | --- | --- | --- | --- | --- | --- | --- | --- | --- |
| Cn1cc(C(=O)CC2CCCN2C(=O)c2cncc3ccccc23)cn1 (stereo unspecified) | -2.2% | 6.33% | -4.89% | 2.04% | 0.718% | 4.95% | 5.66% | 14.6% | 5.21% | 12.7% | -15% |
| Brc1cc2c(cc1CN1CCC(N3CCCCC3)CC1)OCCO2 | -3.24% | -1.39% | -9.98% | -5.8% | -0.291% | 5.74% | 10.7% | 2.68% | 5.26% | 10.3% | -2.58% |
| CNC(=O)CSc1cnn(CC(=O)Nc2cccc(Cl)c2C)c(=O)c1Cl | -2.17% | 5.48% | -0.626% | 4.21% | -4.31% | 2.73% | 17.6% | 9.06% | 4.3% | 12.5% | 1.71% |
| Cn1cc(C(=O)NCC2CCN(C(=O)NCC(F)(F)F)CC2)cn1 | -2.53% | 16.5% | -6.78% | 1.59% | -0.308% | 0.645% | 11% | 16% | 8.33% | 12.7% | -22.3% |
| C=Cc1ccc(C(=O)N2CCCC(Nc3ccc(OC)cc3)C2)cc1 (stereo unspecified) | -0.54% | 8.11% | 29% | 18.1% | 5.41% | -1.43% | 3.28% | 12.3% | 10.1% | 19.5% | -8.46% |
| Cc1ccccc1CS(=O)(=O)CC(=O)NCc1ccccc1F | -3.68% | 7.89% | 11.2% | 7.68% | 0.292% | 3.55% | 10.6% | 31% | 4.25% | 13% | -2.75% |
| Cc1noc2nc(C3CCN(Cc4cccnc4)CC3)cc(C(F)F)c12 | -3.07% | 1.35% | 4.19% | 1.16% | -6.32% | -1.16% | 2.03% | 25.1% | 2.15% | 3.9% | 1.36% |
| COc1cc(CNC2CCc3nc(C)nn3C2)cc2c1OCCO2 (stereo unspecified) | -2.1% | 7.89% | -9.24% | 6.01% | 5.51% | 5.04% | 2.62% | -11.3% | 2.46% | 11.1% | -1.5% |
| CC(=O)N1CCCCC1c1nc2c(c(N3CCCCC3)n1)CN(C)CC2 (stereo unspecified) | 0.622% | -9.46% | 2.5% | 0.77% | 1.38% | -3.48% | 23.4% | 11.2% | 15.1% | 14.3% | -9.65% |
| COc1cccc(COCC(O)CN2CC(n3cccn3)C2)c1 (stereo unspecified) | 0.892% | 21.1% | 5.98% | 1.34% | 6.58% | -0.383% | 10.4% | -16.2% | 7.35% | 19.5% | -12.6% |
| CCN1CCN(c2ncc(-c3cc(C)no3)c(-c3ccc(C)s3)n2)CC1 | -2.83% | 4.05% | 7.99% | 2.04% | -5.34% | -4.41% | 2.18% | -6.45% | 6.45% | 11.7% | -15.6% |
| CC(C)c1csc(C2CCCN(C(=O)c3ccc(=O)n(C)n3)C2)n1 (stereo unspecified) | -2.9% | 13.5% | -11.4% | -0.23% | -1.86% | 1.74% | 7.3% | 26% | 4.3% | 11.1% | -5.6% |
| c1cnc(NCc2noc3c2CN(CCN2CCCC2)CC3)nc1 | -1.82% | 8% | -2.08% | 10.5% | 3.48% | -47.5% | 18.1% | -3.46% | 6.25% | 22.5% | -8.39% |
| Cc1[nH]c(=O)[nH]c(=O)c1CN1CCCC(CCc2c(F)cccc2F)C1 (stereo unspecified) | -0.639% | 8.11% | -5.43% | 13.8% | 1.16% | 1.91% | 9.14% | 5.92% | 3.7% | -9.76% | -1.15% |
| CC(=O)NCCNC(=O)c1cnc(-c2ccccc2)nc1 | -2.95% | 2.7% | 0.346% | 11.7% | -4.59% | 4.22% | 3.35% | 0.496% | 6.45% | 11.1% | -5.21% |
| COc1c(C2CCCN2C(=O)c2ccc3cc[nH]c3c2)c(C)nn1C (stereo unspecified) | -4% | 18.2% | 1.47% | -0.102% | 7.93% | -4.42% | 7.68% | 3.62% | 4.76% | 14.1% | -21.5% |
| Cc1nn(C)cc1C(=O)Nc1cccc(CN2CCC(CO)CC2)c1 | -3.16% | 18.4% | -4.72% | -21.7% | 3.41% | 26% | 8.53% | 28.8% | 1.06% | 15.6% | -7.09% |
| O=C(CSc1nncs1)N1CCN(Cc2ccc(Cl)s2)CC1 | -2.74% | 5.48% | 4.99% | 1.5% | 5.88% | 0% | 18.1% | 16.3% | 4.3% | 12.5% | -13.2% |
| COCC1CC2(CCN(C(=O)c3cc(C)oc3C)CC2)CN1C(C)C (stereo unspecified) | -2.57% | 0% | -9.18% | -4.84% | 2.15% | -1.25% | 9.21% | 1.95% | 8.91% | 15.8% | -7% |
| c1csc(-c2nc(CN3CCOC(Cn4cncn4)C3)co2)c1 (stereo unspecified) | -2.48% | 10.8% | -9.47% | -3.91% | -0.0943% | -6.01% | 20.4% | 9.28% | 9.36% | 18.5% | -5.77% |
| COC(=O)CNC(=O)CSCc1nc(O)c2cc(C(C)C)sc2n1 | 0.0478% | -6.67% | 10.7% | 2.72% | -2.95% | -9.68% | 7.58% | -3.98% | -3.17% | 5.13% | -1.35% |
